RORg inh = blocks mouse ROR gamma transcriptional activity | P51450 | Drosophila S2 Gal4-RORgamma UAS-luciferase reporter, 20 h | Potency, µM (titrated, usually from 53.6 µM), usual class: inhibitors | 5.4% of 310,000 active; also: nearly all actives have a fitted effect of over 60% in size
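A Gal4/UAS one-hybrid system in insect cells: metallothionein-promoter Gal4–ROR gamma fusion plus Photinus luciferase reporter. Copper sulfate 700 uM final, 20 hr ambient incubation, luminescent detection after 10 min with reagent.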
B2AR arrestin = agonists driving beta-arrestin recruitment to human beta2-adrenergic receptor; P07550; beta-arrestin recruitment to beta2AR, cell-based reporter; Potency, µM (doses to about 46.1 µM), most hits filed as activators; 0.02% of 330,000 active; also: nearly all actives have a fitted effect of over 65% in size
TSHR antag = human thyrotropin receptor antagonism | P16473 | TSHR-expressing cells, TSH-stimulated cAMP HTRF, 2 h; hits give low values | activity change, negative = inhibition, % at 11.5 µM | 0.2% of 330,000 active | AID 504810;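 active = activity change below a set negative limit, meaning inhibition stronger than a set level, cut at about -70% in these data; inconclusive = activity change between two set negative limits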
Target sequence (P16473 whole entry, looked up): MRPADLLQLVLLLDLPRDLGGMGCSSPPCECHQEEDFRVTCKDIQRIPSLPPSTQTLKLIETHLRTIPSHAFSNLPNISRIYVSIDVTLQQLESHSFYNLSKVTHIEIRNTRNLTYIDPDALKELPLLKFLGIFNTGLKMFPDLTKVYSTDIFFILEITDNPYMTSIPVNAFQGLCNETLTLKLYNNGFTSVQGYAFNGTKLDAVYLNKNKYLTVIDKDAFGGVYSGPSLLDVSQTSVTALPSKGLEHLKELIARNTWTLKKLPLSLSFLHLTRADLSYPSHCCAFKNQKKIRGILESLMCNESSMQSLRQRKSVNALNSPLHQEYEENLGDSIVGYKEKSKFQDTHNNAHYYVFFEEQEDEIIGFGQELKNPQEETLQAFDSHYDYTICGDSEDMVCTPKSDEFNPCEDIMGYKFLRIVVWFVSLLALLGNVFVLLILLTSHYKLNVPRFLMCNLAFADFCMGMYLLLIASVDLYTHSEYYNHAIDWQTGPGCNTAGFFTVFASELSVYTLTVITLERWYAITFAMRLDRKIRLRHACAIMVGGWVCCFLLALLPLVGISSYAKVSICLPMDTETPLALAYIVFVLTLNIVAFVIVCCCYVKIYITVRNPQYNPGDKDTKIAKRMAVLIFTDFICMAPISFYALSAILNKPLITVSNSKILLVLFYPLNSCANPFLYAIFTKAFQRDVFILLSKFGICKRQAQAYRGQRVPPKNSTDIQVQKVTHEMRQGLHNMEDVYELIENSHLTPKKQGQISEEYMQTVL
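Cell-based HTRF cAMP assay; TSHR cells + compound, TSH EC80 (4nM final), 2 h, 37 deg C. Lysis with anti-cAMP cryptate and cAMP-d2, 30 min RT, read 665/620 nm.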
ELG1 DNA repair = blocks ELG1-dependent DNA repair in HEK293T cells. HEK293T ELG1-luciferase reporter, luminescence, 16 h; DNA damage induced by 5-fluorouridine. AID 504467. 2.3% of 330,000 active. Potency, µM (titrated, usually from 46.1 µM), most hits filed as inhibitors; also: nearly all actives have a fitted effect of over 55% in size
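Reporter activity after DNA damage by 5-fluorouridine is monitored. Compound-treated cells incubate 16 hr at 37 °C, then ONE-Glo is added for 30 min before luminescence reading.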
VP16 counter = counter-screen for ROR gamma inhibitors: Gal4-VP16 reporter; 3.5% of 310,000 active; Potency, µM (top dose mostly 53.6 µM), most hits filed as inhibitors; AID 2546; Drosophila S2 Gal4-VP16 UAS-luciferase, luminescence, 20 h;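 also: Gal4-VP16 expression switched on by copper sulfate through the metallothionein promoter; nearly all actives have a fitted effect of over 50% in size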
Large screens that a line does not name were inactive. An excerpt weighted towards active compounds, which were near 7.5% of everything screened. Unless noted, calls follow the shape of the dose curve; as a rule, active = well fitted curve in the direction sought with a large enough effect; inconclusive = small, poorly fitted or top-dose-only effect, or another doubt; inactive = no such curve, though single readings can be large; an effect the other way counts as inactive or inconclusive.

O=C(Nc1ccc(Cl)c(S(=O)(=O)N2CCOCC2)c1)c1cc(-c2ccccn2)nc2ccccc12	ELG1 DNA repair 18µM
CCN1C(=NCCCCO)N[C@@H](c2ccccc2)C(C(=O)OC)=C1C	none (no result: ELG1 DNA repair)
CCc1ccc(-c2nc(CS(=O)CC(=O)NC3CCCCCC3)c(C)o2)cc1 (stereo unspecified)	none
COc1cc(/C=C2\NC(=S)N(C)C2=O)ccc1OCc1ccccc1F	RORg inh 11µM, VP16 counter inconclusive
COc1cccc(C(=O)NC2CCN(CC(=O)Nc3c(C)cc(C)cc3C)CC2)c1	RORg inh inconclusive, ELG1 DNA repair inconclusive, VP16 counter 12.6µM
CCOC(=O)N1CCN(C(=O)c2ccc3c(c2)N(C)C(=O)/C(=C\c2ccc(OCC)c(OC)c2)S3)CC1	ELG1 DNA repair inconclusive
COC(=O)c1sc(NC(=O)c2cc3c(s2)CCCC3)nc1C	RORg inh 1.8µM, ELG1 DNA repair inconclusive, VP16 counter inconclusive
C/C(=N\OCC(=O)N/N=C/c1ccccc1)c1cccs1	none
CC(=O)NCCc1nc2ccccc2n1CCOc1ccccc1	none
O=C1c2cccc(OCC(=O)N3CCCc4ccccc43)c2CCN1Cc1ccc(Br)cc1	RORg inh inconclusive, ELG1 DNA repair 18µM
CCN(CC(=O)Nc1c(F)cccc1F)C(=O)CCN1C(=O)C2CCCCC2C1=O (stereo unspecified)	none (no result: RORg inh, VP16 counter)
Cn1cc(/C=C2/SC(=O)N(c3ccccc3)C2=O)c2ccccc21	ELG1 DNA repair inconclusive
CC(C)c1ccc(/C=C/C(=O)Nc2ccc(CN3CCOCC3)cc2)cc1	RORg inh inconclusive, ELG1 DNA repair 9.2µM, VP16 counter inconclusive
O=C(COC(=O)Cn1cnc2ccccc21)Nc1ccc(OC(F)F)cc1	none (no result: RORg inh, TSHR antag, VP16 counter)
Clc1cccc(/C=N/Nc2nnc(Cl)c3ccccc23)c1	RORg inh 3.2µM, ELG1 DNA repair inconclusive, VP16 counter inconclusive
CC(=O)c1ccc(N2CCN(C(=O)c3cc4c(-c5ccccc5F)nn(C)c4s3)CC2)cc1	RORg inh inconclusive, ELG1 DNA repair 18µM, VP16 counter inconclusive
COC(=O)c1ccccc1NC(=S)N(Cc1ccc2c(c1)OCO2)Cc1cc2cc(OC)ccc2[nH]c1=O	ELG1 DNA repair 10µM, VP16 counter inconclusive
CCOc1ccccc1NC(=S)N1CCN(c2ccc(O)cc2)CC1	ELG1 DNA repair inconclusive
CC(=O)NC(=S)Nc1sc2c(c1C#N)CCCCC2	RORg inh 11µM, ELG1 DNA repair inconclusive, VP16 counter 8.9µM
O=C(C1CC1)N1N=C(c2ccccc2)CC1(O)C(F)(F)C(F)(F)F (stereo unspecified)	RORg inh 11µM, ELG1 DNA repair inconclusive, VP16 counter inconclusive
COc1ccc(/C=C2/Sc3ccc(C(=O)NCCN4CCCCCC4)cc3NC2=O)cc1	RORg inh inconclusive, ELG1 DNA repair inconclusive, VP16 counter 20µM
Cn1nc(-c2ccc(Cl)cc2)c2cc(C(=O)NC3CC3)sc21	RORg inh inconclusive, VP16 counter 13µM
O=C1NC[C@@H](c2ccccc2)OC(=O)[C@H](Cc2ccc(F)cc2)C/C=C\C[C@H]1CC(=O)N(CCO)Cc1ccccc1	ELG1 DNA repair 21µM (no result: RORg inh, VP16 counter)
Cc1nc(S/C(=C/c2ccc(-c3ccc(Cl)cc3)o2)C(=O)O)n[nH]1	RORg inh 1.41µM, VP16 counter 2.82µM
C=Cc1c(C)/c2[n-]/c1=C\c1[n-]c(c(CC)c1C)/C=c1\[n-]c3c(c1C)C(=O)C(C(=O)[O-])C=3c1[n-]c(c(C)c1CCC(=O)[O-])\C=2.[Cu].[Na+].[Na+] (stereo unspecified)	RORg inh inconclusive (no result: B2AR arrestin, TSHR antag, ELG1 DNA repair)
O=C(O)[C@H]1[C@H]2C[C@H]3c4[nH]c5ccccc5c4CCN3C[C@@H]2CC[C@@H]1O	none (no result: B2AR arrestin, TSHR antag, ELG1 DNA repair)
CC(=O)Nc1ccc(S(=O)(=O)N2CCN(C(=O)c3ncoc3-c3ccccc3)CC2)cc1	none
C=CCc1cccc(/C=N/NC(=O)c2ccccc2OC)c1O	RORg inh 0.501µM, ELG1 DNA repair inconclusive, VP16 counter 1.26µM
COc1ccc(-n2ncc3c(NCC(C)C)ncnc32)cc1	ELG1 DNA repair inconclusive
COc1ccc(NC(=O)CSc2nc3ccsc3c(=O)n2CCCCCC(=O)O)cc1	none
CCOc1cc(N2CCOCC2)c(OCC)cc1NC(=O)c1cc(-c2ccco2)nc2ccccc12	ELG1 DNA repair 2.6µM, VP16 counter inconclusive
CCN(C[C@H]1N[C@@](C)(C(=O)OC)[C@H]2C(=O)N(Cc3ccccc3)C(=O)[C@@H]12)C(=O)c1ccc(C(C)(C)C)cc1	ELG1 DNA repair 10µM (no result: RORg inh, VP16 counter)
Cc1cc(NC(=O)c2cncc(Br)c2)ccc1NC(=O)c1cc2ccccc2o1	RORg inh inconclusive, ELG1 DNA repair inconclusive, VP16 counter 11.2µM
CCN1C(=O)C(CC(=O)Nc2ccc(OC)cc2)N(CCc2ccccc2F)C1=S (stereo unspecified)	RORg inh inconclusive, ELG1 DNA repair 16µM
Cc1cccc(-n2cc(-c3ccccc3)c3c(N4CCOCC4)ncnc32)c1	ELG1 DNA repair 18µM
COc1ccc(C(=O)NC(=S)NNC(=O)c2c(-c3ccccc3)noc2C)cc1OC	RORg inh 4µM, ELG1 DNA repair inconclusive, VP16 counter 14µM
Cc1ccc(C(=O)COC(=O)C2C3C=CC(C3)C2C(=O)OCC(=O)c2ccc(C)c(C)c2)cc1C (stereo unspecified)	RORg inh inconclusive, ELG1 DNA repair 13µM
CCc1ccc(NC(=O)CCC(=O)Nc2nnc(C(C)C)s2)cc1	ELG1 DNA repair inconclusive
CC1=C(C)/C(=N\OS(=O)(=O)c2ccccc2)C=CC1=O	RORg inh 2.51µM, B2AR arrestin inconclusive, ELG1 DNA repair inconclusive, VP16 counter 2.51µM
COc1ccc(NC(=O)C2CCN(c3nc(C)cc(C)n3)CC2)cc1	none
Cc1cccc(C)c1NS(=O)(=O)c1cc2c3c(c1)CCN3C(=O)CC2	none (no result: RORg inh, VP16 counter)
CCOc1ccc(/C=N/Nc2cc(N3CCOCC3)nc(C)n2)c(O)c1	RORg inh 7.1µM, VP16 counter 11µM
COc1ccc(/C=C/C(=O)c2cccc(-n3cnnn3)c2)cc1O	none
CN(C)/C=C(\C#N)C(=O)N/N=C(\CC(=O)C(F)(F)F)c1ccco1	RORg inh 4.5µM
C=CCn1c(SCC(=O)O)nnc1-c1ccc(C(C)(C)C)cc1	RORg inh 14µM, VP16 counter inconclusive
COc1ccc(-n2c(=O)c(-c3ccc(Cl)cc3)nc3cncnc32)cc1	RORg inh inconclusive (no result: B2AR arrestin, TSHR antag, ELG1 DNA repair)
CC1CCN(C(=O)C2CCN(c3ncnc4c3nc3n4CCCCC3)CC2)CC1	none
C(=N\N1CCN(C2c3ccccc3-c3ccccc32)CC1)/c1cccnc1	VP16 counter inconclusive
CCCn1c(/C=C/c2ccco2)nc2ccccc21	ELG1 DNA repair inconclusive, VP16 counter inconclusive
CC(C)(C)C(=O)NC1(C(F)(F)F)NC(=O)N(c2ccccc2F)C1=O (stereo unspecified)	none
COc1ccc(C)cc1NC(=S)NNC(=O)c1c(Br)cnn1C	RORg inh 2µM, ELG1 DNA repair inconclusive
Cc1ccc(S(=O)(=O)N2CCCCCC2)cc1C(=O)NCc1ccccn1	ELG1 DNA repair inconclusive
CCCCn1c(NCc2ccccn2)nc2ccccc21	RORg inh 7.1µM, VP16 counter 13µM
S=C(Nc1cccnc1)Nc1cccc2cnccc12	none
O=C(CSc1nnnn1-c1ccc(Cl)cc1)Nc1cccnc1Cl	RORg inh inconclusive, VP16 counter inconclusive
